Records with an inconclusive call do not appear. Calls of active or inactive are those of the source. Unless noted, the call rests on the fitted dose curve; in most records, active means well fitted curve in the direction sought with a large enough effect in the repeat runs; inconclusive means weak or mixed curves; inactive means no such curve, though single readings can be large; an effect the other way counts as inactive or inconclusive.
What was measured:
[1] = qHTS assay to identify small molecule agonists of the peroxisome proliferator-activated receptor delta (PPARd) signaling pathway - cell viability counter screen (AID 743211); further: nearly all actives have a fitted effect of over 55% in size
Method in brief: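 Tox21 library compounds, delivered in DMSO, were incubated 17 h with PPARd-bla HEK293H cells; cytotoxicity was taken from CellTiter-Glo luminescence read 30 min after reagent addition.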

[2] = target: Peroxisome proliferator-activated receptor delta (Homo sapiens) (UniProt Q03181); assay: qHTS assay to identify small molecule agonists of the peroxisome proliferator-activated receptor delta (PPARd) signaling pathway (AID 743212; calls by dose curve)
Sequence of Peroxisome proliferator-activated receptor delta (Homo sapiens) (Q03181 whole entry, looked up): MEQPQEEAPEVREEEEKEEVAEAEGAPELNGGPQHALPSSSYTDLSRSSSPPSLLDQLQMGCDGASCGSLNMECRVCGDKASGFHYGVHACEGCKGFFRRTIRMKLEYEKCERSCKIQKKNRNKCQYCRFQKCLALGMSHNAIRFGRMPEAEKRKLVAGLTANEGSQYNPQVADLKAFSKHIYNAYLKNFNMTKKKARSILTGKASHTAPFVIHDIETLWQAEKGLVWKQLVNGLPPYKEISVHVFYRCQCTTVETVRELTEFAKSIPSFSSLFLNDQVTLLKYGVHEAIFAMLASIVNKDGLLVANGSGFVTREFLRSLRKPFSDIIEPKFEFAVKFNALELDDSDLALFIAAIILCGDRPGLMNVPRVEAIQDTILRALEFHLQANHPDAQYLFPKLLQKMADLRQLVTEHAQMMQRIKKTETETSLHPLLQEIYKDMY
Method in brief: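 HEK293H PPARd-bla cells; 5 h preincubation 37 C/5% CO2; compound (DMSO) 37 C; LiveBLAzer B/G FRET substrate 2 h RT; fluorescence intensity.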

[3] = qHTS assay to identify small molecule antagonists of the peroxisome proliferator-activated receptor delta (PPARd) signaling pathway - cell viability counter screen (AID 743213); further: nearly all actives have a fitted effect of over 50% in size
Method in brief: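 In this counter screen, HEK293H cells carrying a UAS-beta-lactamase reporter are co-treated with test compounds and 300 nM L165041 (final) for 17 h at 37 C; cell viability is quantified by CellTiter-Glo luminescence.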

[4] = target: Peroxisome proliferator-activated receptor delta (Homo sapiens) (UniProt Q03181); assay: qHTS assay to identify small molecule antagonists of the peroxisome proliferator-activated receptor delta (PPARd) signaling pathway (AID 743215; active means well fitted inhibition curve with a large enough effect in the signal ratio in the repeat runs, not every such curve was filed as active; the % refers to the signal ratio;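 further: cells stimulated with agonist L165041 at 300 nM final during compound exposure; series mostly up to about 62 µM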)
Method in brief: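 PPARd-bla HEK293H cells (UAS-bla reporter) preincubated 5 h, then given compound plus 300 nM final L165041 agonist for 17 h at 37 C. Beta-lactamase activity read by LiveBLAzer B/G FRET substrate fluorescence after 2 h at room temperature.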

[5] = target: Bile acid receptor (Homo sapiens) (UniProt Q96RI1); assay: qHTS assay to identify small molecule antagonists of the farnesoid-X-receptor (FXR) signaling pathway (AID 743217; active means well fitted inhibition curve with a large enough effect in the signal ratio in the repeat runs, not every such curve was filed as active; the % refers to the signal ratio)
Sequence of Bile acid receptor (Homo sapiens) (Q96RI1 whole entry, looked up): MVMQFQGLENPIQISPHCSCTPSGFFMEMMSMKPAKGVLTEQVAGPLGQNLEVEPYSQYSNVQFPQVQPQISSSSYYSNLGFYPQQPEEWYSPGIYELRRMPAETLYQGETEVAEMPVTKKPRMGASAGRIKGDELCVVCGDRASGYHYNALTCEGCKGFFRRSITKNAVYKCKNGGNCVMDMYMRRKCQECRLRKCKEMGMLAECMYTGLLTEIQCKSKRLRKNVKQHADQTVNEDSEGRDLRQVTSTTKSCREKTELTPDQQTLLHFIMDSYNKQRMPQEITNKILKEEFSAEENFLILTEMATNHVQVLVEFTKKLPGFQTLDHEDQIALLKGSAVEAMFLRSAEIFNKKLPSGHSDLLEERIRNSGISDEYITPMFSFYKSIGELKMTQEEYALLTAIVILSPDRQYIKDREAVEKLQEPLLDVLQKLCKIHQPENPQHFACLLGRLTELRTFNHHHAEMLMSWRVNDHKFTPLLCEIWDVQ
Method in brief: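 FXR-UAS-bla HEK 293T cells (beta-lactamase reporter) given compound plus chenodeoxycholic acid (50 uM final), 16 h at 37C. LiveBLAzer B/G FRET substrate added for 2 h at room temperature; fluorescence read.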

[6] = qHTS assay to identify small molecule agonists of the farnesoid-X-receptor (FXR) signaling pathway - cell viability counter screen (AID 743218); further: nearly all actives have a fitted effect of over 45% in size
Method in brief: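 FXR-UAS-bla HEK 293T cells exposed to compounds for 16 h at 37C. Cytotoxicity read in the same wells by CellTiter-Glo luminescence after 30 min at room temperature, following the beta-lactamase FRET read.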

[7] = qHTS assay to identify small molecule antagonists of the farnesoid-X-receptor (FXR) signaling pathway - cell viability counter screen (AID 743221; active means well fitted cell-killing curve with a large enough effect in the repeat runs, not every such curve was filed as active; further: nearly all actives have a fitted effect of over 50% in size)
Method in brief: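 Cytotoxicity is taken from ATP luminescence (CellTiter-Glo, 30 min, room temperature) in FXR-bla HEK 293T cells previously incubated 16 h at 37 C with compound and chenodeoxycholic acid at 50 uM final.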

[8] = target: Vitamin D3 receptor (Homo sapiens) (UniProt P11473); assay: qHTS assay to identify small molecule agonists of the vitamin D receptor (VDR) signaling pathway (AID 743222; calls by dose curve)
Sequence of Vitamin D3 receptor (Homo sapiens) (P11473 whole entry, looked up): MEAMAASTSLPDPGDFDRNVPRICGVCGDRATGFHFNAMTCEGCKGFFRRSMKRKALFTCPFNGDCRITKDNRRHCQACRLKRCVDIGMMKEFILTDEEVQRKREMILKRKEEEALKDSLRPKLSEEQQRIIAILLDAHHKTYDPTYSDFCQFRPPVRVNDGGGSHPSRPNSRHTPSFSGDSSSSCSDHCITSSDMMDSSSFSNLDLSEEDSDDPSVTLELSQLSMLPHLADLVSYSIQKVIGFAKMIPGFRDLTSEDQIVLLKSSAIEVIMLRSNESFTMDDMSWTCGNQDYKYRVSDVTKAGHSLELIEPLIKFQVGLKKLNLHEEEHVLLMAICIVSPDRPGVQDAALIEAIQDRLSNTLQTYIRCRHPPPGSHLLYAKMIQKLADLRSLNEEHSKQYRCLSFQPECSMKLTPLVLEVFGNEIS
Method in brief: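 VDR-bla cells plated 4 h at 37 C, then exposed to compounds for 16 h at 37 C. Beta-lactamase reporter activity measured by fluorescence after 2 h room-temperature loading with LiveBLAzer B/G FRET substrate.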

[9] = target: Vitamin D3 receptor (Homo sapiens) (UniProt P11473); assay: qHTS assay to identify small molecule antagonists of the vitamin D receptor (VDR) signaling pathway (AID 743223; active means well fitted inhibition curve with a large enough effect in the signal ratio in the repeat runs, not every such curve was filed as active; the % refers to the signal ratio)
Method in brief: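 Quantitative HTS in VDR-bla reporter cells stimulated with 1alpha,25-dihydroxyvitamin D3, 3 nM final. Compound exposure 16 h, 37C, 5% CO2. Read-out: beta-lactamase FRET substrate fluorescence, 2 h RT.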

[10] = qHTS assay to identify small molecule agonists of the vitamin D receptor (VDR) signaling pathway - cell viability counter screen (AID 743224); further: series mostly up to about 63 µM; nearly all actives have a fitted effect of over 50% in size
Method in brief: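 VDR-bla cells, 4 h after plating, exposed to compounds for 16 h at 37C; viability then read in the same wells as CellTiter-Glo luminescence after 30 min at room temperature, following the bla FRET read.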

[11] = qHTS assay to identify small molecule antagonists of the vitamin D receptor (VDR) signaling pathway - cell viability counter screen (AID 743225); further: nearly all actives have a fitted effect of over 50% in size
Method in brief: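 Same-well multiplex: following 16 h treatment of HEK 293T cells carrying a UAS-driven beta-lactamase reporter with compound and agonist (3 nM final), and a 2 h FRET substrate step, CellTiter-Glo was added and luminescence read after 30 min.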

[12] = qHTS assay to identify small molecule agonists of the NFkB signaling pathway (AID 1159509; active means well fitted curve in the direction sought with a large enough effect in the signal ratio in the repeat runs, not every such curve was filed as active; the % refers to the signal ratio; further: series mostly up to about 61 µM)
Method in brief: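 NFkB-bla ME-180 cells carry a beta-lactamase reporter under an NF-kB response element. They were plated overnight, then exposed to compounds for 5 h at 37 C. Read-out is LiveBLAzer FRET after 1.5 hr at room temperature (405 nm excitation; 460/530 nm emission).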

[13] = qHTS assay to identify small molecule agonists of the NFkB signaling pathway - cell viability counter screen (AID 1159515; calls by dose curve; further: series mostly up to about 61 µM; nearly all actives have a fitted effect of over 55% in size)
Method in brief: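 NFkB-bla ME-180 cells, 2,000/well, plated overnight at 37 C; compound added for 5 hr at 37 C. Viability read in the same wells as the bla reporter, by CellTiter-Glo luminescence after 30 min at room temperature.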

[14] = qHTS assay to identify small molecule agonists of the endoplasmic reticulum stress response signaling pathway (AID 1159516; active means well fitted activation curve with a large enough effect in the signal ratio in the repeat runs, not every such curve was filed as active; the % refers to the signal ratio)
Method in brief: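 CellSensor ESRE-bla HeLa cells, 1,500 per well, plated overnight, then exposed to compounds for 5 hr at 37 C. Beta-lactamase reporter read with LiveBLAzer B/G FRET substrate after 2 hr at room temperature, 405 nm excitation, 460 and 530 nm emission.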

[15] = qHTS assay to identify small molecule agonists of the endoplasmic reticulum stress response signaling pathway - cell viability counter screen (AID 1159517; calls by dose curve)
Method in brief: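 HeLa cells carrying an ESRE-driven beta-lactamase reporter receive compound for 5 hr at 37 C. Cell viability is then gauged with CellTiter-Glo by luminescence, 30 min at room temperature.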

[16] = qHTS assay to identify small molecule antagonists of the retinoid-related orphan receptor gamma (ROR-gamma) signaling pathway - cell viability counter screen (AID 1159520); further: nearly all actives have a fitted effect of over 50% in size
Method in brief: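 Cytotoxicity was read from cellular ATP (CellTiter-Glo luminescence) after 16 hr at 37 C with 1 uM doxycycline induction. The inducer was added 2 hr after compound transfer to Tet-on ROR gamma CHO cells.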

[17] = target: Nuclear receptor ROR-gamma (Homo sapiens) (UniProt P51449); assay: qHTS assay to identify small molecule antagonists of the retinoid-related orphan receptor gamma (ROR-gamma) signaling pathway (AID 1159521)
Method in brief: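 Inducible-expression reporter assay: doxycycline (1 uM final) switched on RORγ in CHO cells bearing a ROR response element-luciferase construct, with test compounds present from 2 h beforehand. Decreased luminescence after 16 h defined antagonist activity.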

[18] = qHTS assay to identify small molecule agonists of the AP-1 signaling pathway - cell viability counter screen (AID 1159525; calls by dose curve; further: nearly all actives have a fitted effect of over 55% in size)
Method in brief: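 Luminescent ATP readout (Cell Titer Glo, 30 min RT), normalised to DMSO and tetra n-octyl ammonium bromide controls. Cells were ME-180 AP-1-bla in 0.5% dialyzed FBS Opti-MEM, with a 5 h, 37 °C compound exposure.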

[19] = qHTS assay to identify small molecule agonists of the AP-1 signaling pathway (AID 1159526; calls by dose curve)
[20] = target: Bile acid receptor (Homo sapiens) (UniProt Q96RI1); assay: qHTS assay to identify small molecule agonists of the farnesoid-X-receptor (FXR) signaling pathway (AID 743220; active means well fitted activation curve with a large enough effect in the signal ratio in the repeat runs, not every such curve was filed as active; the % refers to the signal ratio)
Method in brief: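 Beta-lactamase reporter under UAS control in GeneBLAzer FXR HEK 293T cells (5000/well) measured with LiveBLAzer FRET substrate after 2 h at room temperature. Compound exposure lasted 16 h at 37C.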

Measured: Potency

CC1(C)CC(O)CC(C)(C)N1[O]
not listed: [20]
inactive: all other assays above

C[C@H]1C[C@H]2[C@@H]3CCC4=CC(=O)C=C[C@]4(C)[C@@]3(F)[C@@H](O)C[C@]2(C)[C@@]1(O)C(=O)COP(=O)(O)O
not listed: [5] | [20]
inactive: all other assays above

CO[C@@H]1COCC[C@@H]1N[C@@H]1CC[C@@](C(=O)N2CCc3ncc(C(F)(F)F)cc3C2)(C(C)C)C1
not listed: [5] | [20]
inactive: all other assays above

CC(=O)CC/C=C(\C)CC/C=C(\C)CC/C=C(\C)CCC=C(C)C
not listed: [20]
inactive: all other assays above

C[Si](C)(C)O[Si](C)(C)O[Si](C)(C)C
not listed: [5] | [20]
inactive: all other assays above

Clc1ccccc1-c1nc(-c2ccncc2)no1
not listed: [8] | [9] | [20]
inactive: all other assays above

CCCCCCCCNC
not listed: [11] | [20]
inactive: all other assays above

CCCCCO
not listed: [20]
inactive: all other assays above

O=C(O)c1ccncc1
inactive: all assays above

CC(C)CC(C)(C)C
not listed: [5] | [10] | [20]
inactive: all other assays above

CCCC(=O)OCc1ccccc1
not listed: [9]
inactive: all other assays above

C=Cc1ccc(C=C)cc1
not listed: [6] | [9] | [20]
inactive: all other assays above

COc1ccc(/C=C/S(=O)(=O)NC(=O)c2ccc(C)cc2Cl)cc1
not listed: [8]
inactive: all other assays above

O=c1[nH]nc(-c2ccc([N+](=O)[O-])o2)o1
not listed: [5] | [20]
inactive: all other assays above

OCC(O)c1ccccc1 (stereo unspecified)
not listed: [5] | [9] | [11] | [20]
inactive: all other assays above

CCCCOC(=O)C(C)Oc1ccc(Oc2ccc(C(F)(F)F)cn2)cc1 (stereo unspecified)
not listed: [8]
inactive: all other assays above

Reference: PubChem BioAssay (Tox21)
